High-throughput results deposited in PubChem by The Scripps Research Institute Molecular Screening Center.
PKA-R2B act – activators of human PKA-R2B complex | activation, % at 11.4 µM | P22694+P31323 | 340,000 tested, 0.079% active | PKA-R2B holoenzyme dissociation, Cy5-IP20 fluorescence polarization; R2B truncated from residue 108, S112A mutant; 0% DMSO only, 100% 113 µM cGMP;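 active means activation above a cutoff set at the mean over all compounds plus 3 SD, cut at about 18% in these data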;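 further: higher means more holoenzyme dissociation and a rise in polarization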
Target sequence (P31323 whole entry, looked up, other chains not shown, the tested form may be a part): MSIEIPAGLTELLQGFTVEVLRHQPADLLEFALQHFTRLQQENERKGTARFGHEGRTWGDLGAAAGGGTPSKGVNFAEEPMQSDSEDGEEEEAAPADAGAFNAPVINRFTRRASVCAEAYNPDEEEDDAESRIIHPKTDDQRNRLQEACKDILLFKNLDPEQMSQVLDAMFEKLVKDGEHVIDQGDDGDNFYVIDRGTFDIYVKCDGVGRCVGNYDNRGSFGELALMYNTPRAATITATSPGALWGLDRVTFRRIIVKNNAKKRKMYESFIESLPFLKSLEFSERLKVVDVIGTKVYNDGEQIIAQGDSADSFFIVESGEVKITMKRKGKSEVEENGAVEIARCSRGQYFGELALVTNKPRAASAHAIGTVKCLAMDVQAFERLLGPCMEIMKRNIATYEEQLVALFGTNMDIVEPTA
PKA-R1A act – PKA-R1A complex activation. PKA-R1A dissociation, Cy5-IP20 fluorescence polarization; scaled: DMSO 0%, 113 µM cGMP 100%. 340,000 tested, 0.083% active. AID 504707. activation, % at 11.4 µM;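 active means percent activation above the mean of all tested compounds plus 3 SD, cut at about 19% in these data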;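 further: higher means more PKAc released from R1A so a rise in polarization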
PAFAH1B3 inh – inhibitors of human PAFAH1B3. Q15102. 340,000 tested, 0.28% active. recombinant PAFAH1B3, FP-rhodamine probe, fluorescence polarization. AID 492972. inhibition, % at 3.39 µM;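 active means inhibition above the screen-wide average of all tested compounds plus 3 SD, cut at about 25% in these data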
pPAFAH inh – inhibitors of human plasma PAF acetylhydrolase (pPAFAH); Q13093; recombinant pPAFAH, FP-rhodamine probe fluorescence polarization; inhibition, % at 3.39 µM; 330,000 tested, 1.5% active;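 active means inhibition above the mean inhibition across the screen plus 3 SD, cut at about 25% in these data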;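 further: inhibitors block binding of the rhodamine activity-based probe so polarization drops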
PAFAH2 inh – PAFAH2 (human) inhibition. recombinant PAFAH2, FP-rhodamine activity probe, fluorescence polarization. inhibition, % at 3.39 µM. 340,000 tested, 0.99% active;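 active means inhibition above the mean over all tested compounds plus 3 SD, cut at about 30% in these data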;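 further: inhibitors block probe labeling of enzyme so polarization drops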
PAFAH1B2 inh – blocks human PAF acetylhydrolase 1b catalytic subunit 2. 340,000 tested, 1.2% active. inhibition, % at 3.39 µM. P68402. recombinant PAFAH1B2, FP-rhodamine activity probe, fluorescence polarization;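 active means inhibition above the mean of all tested compounds plus 3 SD, cut at about 24% in these data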
Target sequence (P68402 whole entry, looked up): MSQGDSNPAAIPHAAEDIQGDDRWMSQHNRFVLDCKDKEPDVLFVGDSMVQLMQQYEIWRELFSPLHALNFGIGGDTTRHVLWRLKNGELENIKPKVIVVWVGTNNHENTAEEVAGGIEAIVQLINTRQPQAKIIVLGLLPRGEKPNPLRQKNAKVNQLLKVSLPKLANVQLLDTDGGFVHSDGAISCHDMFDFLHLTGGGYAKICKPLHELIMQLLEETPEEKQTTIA
PAFAH2 confirm – confirmation of human PAFAH2 inhibitors | 2,300 tested, 65% active | inhibition, % at 3.39 µM | AID 493030 | recombinant PAFAH2, FP-rhodamine activity probe, fluorescence polarization | shares compounds with PAFAH2 inh;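 active means mean inhibition over three repeats above a set limit taken from the earlier primary screen, cut at about 30% in these data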;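 further: inhibitor blocks binding of rhodamine activity probe so polarization falls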
Numbers stand for hits; n = inactive; x = no result shown. This is a sample that favours compounds with a hit; in the whole collection about 2.6% have one here.

SMILES	PKA-R2B act	PKA-R1A act	PAFAH1B3 inh	pPAFAH inh	PAFAH2 inh	PAFAH1B2 inh	PAFAH2 confirm
CC(NC(=O)COC(=O)c1ccccc1SCC(=O)N1CCCC1)c1ccccc1 (configuration not stated)	n	n	n	n	51	n	42
COCCOC(=O)c1c(C)oc2ccc(OCc3ccccc3)cc12	n	n	n	n	n	n	x
Cc1ccc(C)c(SCC(=O)NNC(=O)c2csc(N3CCOCC3)n2)c1	n	n	n	n	30	n	31
CC(=O)Nc1ccc(S(=O)(=O)NCCC(=O)Nc2ccc(C)c(Cl)c2)cc1	n	n	n	n	n	n	x
C/C(=N\N=C1\NC(=O)C(CC(=O)Nc2ccccc2F)S1)C1CCCCC1 (configuration not stated)	n	n	n	n	n	n	x
O=C(CCNC(=O)c1ccc([N+](=O)[O-])cc1)NCc1ccco1	n	n	n	n	n	n	x
Cc1cc(NC(=O)NC(=O)c2ccccc2)no1	n	n	n	n	n	n	x
CC(=O)c1c(C)[nH]c(C(=O)OCC(=O)NC(C)c2ccccc2)c1C (configuration not stated)	n	n	x	x	x	x	x
O=C(Nc1nc2ccc(S(=O)(=O)N3CCCCC3)cc2s1)c1cccnc1	n	n	n	n	n	n	x
COc1ccc([C@@H]2CC=C(C(=O)O)[C@H](c3ccc(Cl)cc3)N2S(=O)(=O)c2ccc(C)cc2)cc1OC	n	n	n	n	n	n	x
COc1cc(Cl)c(NS(=O)(=O)c2ccc(-c3ccc(=O)[nH]n3)o2)c(OC)c1	n	n	n	n	32	n	n
CC1CC1C(=O)OCC(=O)NCc1ccc(Cl)cc1 (configuration not stated)	n	n	n	n	46	n	n
CC(=O)c1ccc(N2CCCC2)c(F)c1	x	x	x	n	x	x	x
CCN(c1ccc(NC(=O)COC(=O)c2ccc(C)s2)cc1)C(C)C	n	n	n	n	46	n	40
Cc1ccc(-n2c(-c3ccco3)n[nH]c2=S)cc1	n	n	n	n	n	n	x
O=[N+]([O-])c1ccc(O)c(C=NNc2ccc(S(=O)(=O)O)cc2)c1	n	n	n	x	n	n	x
COc1cc2c(cc1OC)CN(C(=O)CCNC(=O)c1ccc(Br)cc1)CC2	n	n	n	x	n	n	x
COc1cc(S(=O)(=O)Nc2ccccc2C(=O)N2CCCCC2)ccc1NC(C)=O	n	n	n	n	n	n	x
COc1ccc(C(=O)OCC2CC(c3ccccc3)=NO2)cc1OC (configuration not stated)	n	n	n	n	68.2	n	60.1
O=C(CCS(=O)(=O)c1ccc(F)cc1)N1CCN(c2ccccc2)CC1	n	n	n	n	32.3	n	n
CC(=O)c1ccccc1NC(=O)COC(=O)/C=C/c1cccs1	n	n	n	n	53	n	39
COc1ccc(C(=O)OCn2nnc3ccccc3c2=O)cc1	n	n	n	n	42.6	n	36.9
O=C(N/N=C/c1ccc(O)c(O)c1)N/N=C/c1ccc(O)c(O)c1	n	n	n	x	30.6	n	n
CN(C)S(=O)(=O)c1cccc(NC(=O)COC(=O)/C=C/c2ccc([N+](=O)[O-])cc2)c1	n	n	n	n	34	n	n
O=C(COc1ccccc1Cl)Nc1cc(Cl)ccc1O	n	n	n	x	n	n	x
SMILES	PKA-R2B act	PKA-R1A act	PAFAH1B3 inh	pPAFAH inh	PAFAH2 inh	PAFAH1B2 inh	PAFAH2 confirm
COc1cc(/C=C/C(=O)OCC(=O)Nc2ccc(C)c(S(=O)(=O)N3CCCCC3)c2)ccc1O	n	n	n	n	67	n	73
COC(=O)C1CC(C(=O)OC)C2C(C(=O)OC)CC(C(=O)OC)C12 (configuration not stated)	n	n	n	x	n	n	x
O=C1CC(=O)Nc2cc(S(=O)(=O)N3CCOc4ccc(Cl)cc43)ccc2N1	n	n	n	n	45.2	n	39.8
O=C(CC1NC2CCCCC2NC1=O)Nc1cccc(C(F)(F)F)c1 (configuration not stated)	n	n	n	n	36	n	n
COc1cc(/C=C2\SC(=S)N(C(C(=O)O)c3ccccc3)C2=O)ccc1O (configuration not stated)	n	n	n	n	n	n	x
COc1cc(C(=O)OCC(=O)NC2CC2)ccc1OCCC(C)C	n	n	n	n	71	n	68
COc1ccccc1/C=C/C(=O)OCC(=O)NC(=O)NC1CCCC1	n	n	n	n	58.3	n	44.0
Cc1ccc(CNC(=O)CCn2cc(-c3ccc(C)cc3)nc2CCN)cc1	n	n	n	n	n	n	x
O=C(OCCCOC(=O)c1ccc([N+](=O)[O-])o1)c1ccc([N+](=O)[O-])o1	n	n	n	n	n	n	x
COc1ccc(C(=O)OCC(=O)NCC2CCCO2)cc1S(=O)(=O)N1CCCc2ccccc21 (configuration not stated)	n	n	n	n	34	n	n
Cc1nn(C2CCS(=O)(=O)C2)c(Cl)c1/C=C/C(=O)OCC(=O)Nc1ccccc1OC(F)F (configuration not stated)	n	n	n	n	50	n	43
COc1ccccc1/C=C1\SC(=S)N(NS(=O)(=O)c2ccccc2)C1=O	n	n	n	n	n	n	x
CN(C)S(=O)(=O)c1cccc(NC(=O)COC(=O)/C=C/c2ccc(Br)o2)c1	n	n	n	n	40	n	35
COCCN(CC1CCCN(C2Cc3ccccc3C2)C1)C(=O)c1cccc(C)c1 (configuration not stated)	n	n	n	n	32	n	n
CN1CCN(NC(=O)Nc2cccc(F)c2)CC1	n	n	n	n	n	n	x
Cc1ccc(CSc2nnc(SCC(=O)N/N=C/c3c[nH]c4ccccc34)s2)cc1	n	n	n	x	29.8	n	31.2
COc1ccc(OC)c(S(=O)(=O)N/N=C\c2cn(CC(N)=O)c3ccccc23)c1	n	n	n	n	n	n	x
CCC(=O)Nc1ccc(C(=O)n2ccc(C)n2)cc1	n	n	n	n	59	n	61
Cc1nn(C2CCS(=O)(=O)C2)c(Cl)c1/C=C/C(=O)OCC(=O)Nc1ccccc1[N+](=O)[O-] (configuration not stated)	n	n	n	n	75	n	74
COc1cc(/C=C/C(=O)OCC(=O)Nc2cc(S(=O)(=O)N3CCCC3)ccc2Cl)cc(OC)c1OC	n	n	n	n	31	n	n
O=C(Nc1ncccn1)c1ccc([N+](=O)[O-])o1	n	n	n	n	77.9	n	67.2
COc1ccc(C(=O)OCC(=O)NC2CC2)cc1S(=O)(=O)N(C)Cc1ccccc1	n	n	n	n	54	n	49
N#CC1=C(N)Oc2cc(N)ccc2C1c1ccc(F)cc1 (configuration not stated)	n	n	n	n	n	n	x
COc1ccccc1N=c1oc2cc(O)ccc2cc1C(N)=O	n	n	n	n	n	n	x
C/C(CC(=O)Nc1ccc(N(C)C)cc1)=N\NC(=O)Cc1csc(N)n1	n	n	n	n	49	n	n
CN1CCC(C(=O)N2CCCC(C(=O)c3ccc4c5c(cccc35)CC4)C2)CC1 (configuration not stated)	n	n	n	n	n	n	x
COc1ccc(C(=O)OCC(=O)N2CCc3ccccc32)cc1S(=O)(=O)N1CCOCC1	n	n	n	n	68	n	69
